According to PubChem BioAssay AID1159580 (chemical genetic matrix, 2015):
In all, about 5,500 compounds went through this assay and about 2,000 (36%) were called active. Not shown: some 18% with an inconclusive outcome. No stated cut-off is given here; in the data, active means normalized growth mostly below about 0.91 (no sharp cut-off); inconclusive means no clear call, values can overlap the other calls; inactive means mostly above about 0.92. The list shows a part of the results.

Test: chemical genetic growth profiling, strain panel (AID 1159580);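 further: tested at 20 µM; growth read once vehicle control cultures reached saturation at 30 °C; 1 = growth at the plate median or of vehicle wells; lower values mean less growth of the strain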
Details: S. cerevisiae deletion strains, growth OD

Measured: normalized growth

Cc1onc(-c2ccccc2)c1-c1ccc(S(N)(=O)=O)cc1
inactive: locus YAL013W, strain DEP1, hits give low values 0.995 | locus YAL021C, strain ccr4, hits give low values 1 | locus YAL026C, strain drs2, hits give low values 1.02 | locus YAL030W, strain snc1, hits give low values 1 | locus YBL061C, strain skt5, hits give low values 1 | locus YBR009C, strain hhf1, hits give low values 1.01 | locus YBR021W, strain FUR4, hits give low values 1 | locus YBR023C, strain chs3, hits give low values 1 | locus YBR171W, strain sec66, hits give low values 0.984 | locus YBR229C, strain ROT2, hits give low values 0.999 | locus YBR231C, strain swc5, hits give low values 1 | locus YBR279W, strain paf1, hits give low values 1 | locus YCL011C, strain gbp2, hits give low values 0.989 | locus YCL016C, strain dcc1, hits give low values 1.02 | locus YCL029C, strain bik1, hits give low values 0.995 | locus YCL061C, strain MRC1, hits give low values 0.993 | locus YCL069W, strain vba3, hits give low values 0.995 | locus YCR088W, strain abp1, hits give low values 0.996 | locus YDL005C, strain med2, hits give low values 0.996 | locus YDL035C, strain GPR1, hits give low values 1 | locus YDL040C, strain nat1, hits give low values 1 | locus YDL074C, strain BRE1, hits give low values 0.999 | locus YDL101C, strain DUN1, hits give low values 1 | locus YDL134C, strain PPH21, hits give low values 1.01 | locus YDL185W, strain tfp1, hits give low values 0.988 | locus YDL192W, strain arf1, hits give low values 0.997 | locus YDR001C, strain nth1, hits give low values 1.01 | locus YDR069C, strain doa4, hits give low values 1 | locus YDR101C, strain arx1, hits give low values 0.997 | locus YDR137W, strain rgp1, hits give low values 1.01 | locus YDR150W, strain NUM1, hits give low values 1.02 | locus YDR159W, strain sac3, hits give low values 1.01 | locus YDR162C, strain NBP2, hits give low values 0.993 | locus YDR195W, strain ref2 0.963 | locus YDR297W, strain sur2, hits give low values 1 | locus YDR318W, strain mcm21, hits give low values 0.998 | locus YDR334W, strain swr1, hits give low values 1.02 | locus YDR335W, strain msn5, hits give low values 0.997 | locus YDR388W, hits give low values 0.997 | locus YDR392W, strain spt3, hits give low values 1.01 | locus YDR502C, strain sam2, hits give low values 0.99 | locus YEL003W, strain gim4, hits give low values 1 | locus YEL037C, strain rad23, hits give low values 1 | locus YEL061C, strain CIN8 (second series), hits give low values 1.02 | locus YEL061C, strain CIN8, hits give low values 0.992 | locus YER015W, strain faa2, hits give low values 0.997 | locus YER016W, strain bim1, hits give low values 1.01 | locus YER110C, hits give low values 0.997 | locus YER111C, strain swi4, hits give low values 0.996 | locus YER155C, strain BEM2 (second series), hits give low values 1.01 | locus YER155C, strain BEM2, hits give low values 0.988 | locus YER167W, strain BCK2, hits give low values 1 | locus YFR010W, strain ubp6, hits give low values 0.999 | locus YGL078C, strain dbp3, hits give low values 0.995 | locus YGL086W, strain mad1, hits give low values 0.988 | locus YGL167C, strain pmr1, hits give low values 1.02 | locus YGL173C, strain kem1, hits give low values 1.01 | locus YGL227W, strain vid30, hits give low values 0.991 | locus YGL240W, strain doc1, hits give low values 1.01 | locus YGL248W, strain PDE1, hits give low values 1 | locus YGL253W, strain hxk2, hits give low values 0.999 | locus YGR078C, strain PAC10, hits give low values 0.989 | locus YGR135W, strain pre9, hits give low values 0.995 | locus YGR229C, strain SMI1, hits give low values 0.994 | locus YGR252W, strain gcn5, hits give low values 0.985 | locus YHR013C, strain ard1, hits give low values 1.01 | locus YHR027C, strain rpn1, hits give low values 1 | locus YHR030C, strain SLT2, hits give low values 1.01 | locus YHR079C, strain IRE1 (second series), hits give low values 0.998 | locus YHR094C, strain hxt1, hits give low values 0.995 | locus YHR129C, strain ARP1, hits give low values 1 | locus YHR142W, strain chs7, hits give low values 0.989 | locus YHR200W, strain rpn10, hits give low values 1 | locus YIL066C, strain RNR3, hits give low values 0.983 | locus YIL073C, strain SPO22, hits give low values 1.03 | locus YIL125W, strain kgd1, hits give low values 0.99 | locus YIR030C, strain dcg1, hits give low values 1 | locus YJL092W, strain hpr5, hits give low values 0.995 | locus YJL095W, strain BCK1 (second series), hits give low values 1.01 | locus YJL095W, strain BCK1, hits give low values 1.02 | locus YJL115W, strain asf1, hits give low values 0.998 | locus YJL129C, strain trk1, hits give low values 0.972 | locus YJL134W, strain LCB3, hits give low values 1 | locus YJL154C, strain vps35, hits give low values 1.01 | locus YJL164C, strain tpk1, hits give low values 1.01 | locus YJL166W, strain qcr8, hits give low values 1 | locus YJL168C, strain set2, hits give low values 0.998 | locus YJL187C, strain SWE1 (second series), hits give low values 1 | locus YJL187C, strain SWE1, hits give low values 0.996
